IL-1B inflam inh – blocks inflammasome-driven IL-1 beta release. THP-1 LPS/ATP IL-1B secretion, AlphaLISA, 16 h; hits give low values. AID 743279. actives 4.7% (n = 360,000). activity change, % at 57.5 µM; in the data active means activity change below about -50%; inconclusive means mostly about -30% to -49%
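Secreted IL-1B measured by AlphaLISA bead assay after 16 h compound exposure of THP-1 cells; compounds (final up to 57.5 uM) added 1 h before LPS (250 ng/mL) and ATP (1.25 mM) stimulation; lower signal means less secretion.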
RORgamma inh – inhibitors of mouse ROR gamma transcriptional activity; Drosophila S2 Gal4-RORgamma UAS-luciferase reporter, 20 h; actives 5.4% (n = 310,000); AID 2551; Potency, µM (highest dose often 53.6 µM), without a hit: top-dose activity change, negative = inhibition, hits mostly inhibitors; P51450; further: potency means the concentration at half of the fitted maximal effect; nearly all actives have a fitted effect of over 60% in size
Target sequence (P51450 whole entry, looked up, the tested form may be a part): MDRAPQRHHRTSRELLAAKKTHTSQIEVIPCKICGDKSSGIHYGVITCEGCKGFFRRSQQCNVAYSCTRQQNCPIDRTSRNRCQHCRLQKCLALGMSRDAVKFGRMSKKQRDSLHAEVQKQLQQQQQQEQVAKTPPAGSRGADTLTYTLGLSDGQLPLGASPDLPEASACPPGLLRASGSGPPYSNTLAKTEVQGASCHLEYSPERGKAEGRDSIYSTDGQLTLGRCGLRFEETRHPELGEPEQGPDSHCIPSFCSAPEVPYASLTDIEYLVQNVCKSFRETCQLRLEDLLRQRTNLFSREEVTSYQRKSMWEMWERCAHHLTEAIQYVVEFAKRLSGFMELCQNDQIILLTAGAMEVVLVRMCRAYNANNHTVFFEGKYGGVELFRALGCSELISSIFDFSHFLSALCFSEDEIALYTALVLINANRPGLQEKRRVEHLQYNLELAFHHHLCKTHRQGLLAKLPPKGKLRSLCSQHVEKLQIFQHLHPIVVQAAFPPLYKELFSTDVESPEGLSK
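Drosophila Schneider cells stably carrying a metallothionein-driven Gal4 DBD–ROR gamma fusion and a UAS-Photinus luciferase reporter were exposed to compound for 1 hr, then induced with copper sulfate (700 uM final) for 20 hr at ambient temperature before luminescence reading.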
LDHA inh – inhibitors of human lactate dehydrogenase A. purified LDHA, NADH/diaphorase-resazurin fluorescence; hits give low values. P00338. activity change, % (values are at about 110 or 230 µM). AID 1347041. actives 0.15% (n = 480,000); in the data active means activity change below about -30%; inconclusive means mostly about -25% to -30%;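 further: plate controls were DMSO wells for no effect and wells without enzyme for full effect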
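Human LDH5 at 2 nM final in Tris HCl pH 7.4 with 0.06 mM NADH and 0.2 mM pyruvate, reacted 5 minutes at room temperature. Remaining NADH coupled via diaphorase/resazurin; resorufin fluorescence read at 0 and 20 minutes, normalized to enzyme-free and DMSO wells.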
TDP1 cell CPT – growth inhibition of DT40 Tdp1-/-;hTDP1 cells with camptothecin (screen for TDP1 inhibitors). chicken DT40 Tdp1-/-;hTDP1 cells + 20 nM CPT, ATP luminescence, 48 h. Potency, µM (top dose mostly 46.2 µM), inactives show at the top dose activity change, negative = growth inhibition, actives largely listed as inhibitors. actives 12% (n = 420,000); further: potency means the concentration at half of the fitted maximal effect; nearly all actives have a fitted effect of over 55% in size
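Cell growth measured by CellTiter-Glo luminescence after a minimum 48 h, 37 C compound exposure with 20 nM CPT in Tdp1-knockout DT40 cells stably expressing hTDP1, seeded 400/well; qHTS titration format.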
Gal4-VP16 FLuc – Gal4-VP16 reporter inhibition counter-screen | AID 2546 | Drosophila S2 Gal4-VP16 UAS-luciferase, luminescence, 20 h | actives 3.5% (n = 310,000) | Potency, µM (highest dose often 53.6 µM), inactives show at the top dose activity, negative = inhibition, most hits filed as inhibitors;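 further: Gal4-VP16 expression switched on by copper sulfate through the metallothionein promoter; potency means the concentration at half of the fitted maximal effect; nearly all actives have a fitted effect of over 50% in size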
TDP1 cell noCPT – qHTS for Inhibitors of human tyrosyl-DNA phosphodiesterase 1 (TDP1): qHTS in cells in absence of CPT; Potency, µM (highest dose often 46.2 µM), inactives show top-dose activity change, negative = growth inhibition, actives largely listed as inhibitors; DT40 Tdp1-/- hTDP1 cells, no CPT, ATP luminescence, 48 h; actives 15% (n = 420,000); AID 686978, 2013; further: potency means the concentration at half of the fitted maximal effect; nearly all actives have a fitted effect of over 55% in size
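No-CPT arm: Tdp1-/-;hTDP1 DT40 cells (400/well) plus compounds, incubated ≥48 hr at 37 °C. Readout CellTiter-Glo luminescence.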
* hit, by the source's call; i = inactive; ? = inconclusive; · = not tested or not shown. Rows were chosen to be rich in hits. Some 18% of all compounds tested hit in one or more screens of this group. Unless noted, the call rests on the fitted dose curve; in most records, active means well fitted curve in the direction sought with a large enough effect; inconclusive means small, poorly fitted or top-dose-only effect, or another doubt; inactive means no such curve, though single readings can be large; an effect the other way counts as inactive or inconclusive. Unless noted, on the % scale 0 is the no-effect control and ±100 the full control effect.

SMILES | IL-1B inflam inh | RORgamma inh | LDHA inh | TDP1 cell CPT | Gal4-VP16 FLuc | TDP1 cell noCPT
O=C(Nc1cccc(Cl)c1)Nc1nnc(CSCCOc2ccc(Cl)cc2)s1 | -27 | ? | -4 | 3.3µM* | ? | 3.3µM*
S=c1[nH]nc(-c2ccc(Cl)cc2)n1/N=C/C=C/c1ccco1 | 12 | ? | 1 | ? | -8% | 21µM*
CCCc1cc(=O)oc2cc(OCC(=O)NCCN3CCOCC3)c(Cl)cc12 | 15 | · | 1 | 23µM* | · | 16µM*
CCC(C)(C)c1ccc(OCCCC[n+]2ccc(C)cc2)c(C(C)(C)CC)c1 | -95* | ? | 2 | 2.3µM* | ? | 1.2µM*
Clc1ccc(-c2nc3ccc(Cl)cn3c2Cc2ccccc2)cc1 | 24 | · | 2 | ? | · | ?
COc1ccc(C(=O)N2CCC3(CCN(Cc4ccc(C#N)cc4)CC3)CC2)cc1 | · | -25% | · | ? | -4% | ?
CCOc1ccc(NC(=O)CN2CCN(c3ccc(Cl)cc3)CC2)cc1 | · | · | 0 | ? | · | ?
CCOc1ccc(OCC)c(NC(=O)CN2CCN(CC(=O)NC(C)C)CC2)c1 | 1 | -19% | -13 | 15µM* | -6% | ?
Cc1ccc(S(=O)(=O)N(C)C)cc1NC(=O)CSc1ncc(C(F)(F)F)cc1Cl | ? | ? | 3 | ? | -13% | ?
O=C(Nc1nnc(-c2ccco2)o1)C1CCCCC1 | 2 | ? | -2 | -8% | ? | -17%
Cc1ccc2nc(-c3ccc4c(c3)OCO4)cc(C(=O)O)c2c1 | · | · | 9 | · | · | ·
CCC(Sc1nnc(C)n2c1cc1occc12)C(=O)Nc1ccccc1OC (stereo not drawn) | · | · | 5 | ? | · | 21µM*
CCOc1ccccc1CNC(=O)CCCn1c(=O)c2cccn2c2ccc(F)cc21 | · | · | ? | ? | · | 12µM*
CCc1ccccc1OCCOc1ccc(C)cc1OC | 26 | 35% | -1 | ? | 7% | 29µM*
CCCCCCN1C(=O)CC(NC(=O)OCC2c3ccccc3-c3ccccc32)C/C=C\C1C(C)C (stereo not drawn) | -5 | · | 2 | 23µM* | · | 15µM*
CCn1nc(C)c2c(-c3ccccc3)cc(=O)n(C(C)C(=O)NCCc3ccccc3)c21 (stereo not drawn) | · | · | 4 | 18µM* | · | ?
Cc1cccc(COCC(CC(C)C)N2CCN(C(=O)c3ccc(C(C)(C)C)cc3)CCC2=O)c1 (stereo not drawn) | -73* | -3% | 4 | ? | -7% | 18µM*
O=C(Nc1cccc(-n2cccn2)c1)C1CCCN(Cc2ccc(C#CCCO)cc2)C1 (stereo not drawn) | i | -7% | -5 | ? | -19% | 21µM*
CSc1ncc2c(n1)-c1cc(C)ccc1SC2 | -12 | -15% | -5 | 2.6µM* | 7% | 5.2µM*
Cc1ccc(OCC(=O)Nc2ccccc2-c2ccccc2NC(=O)COc2ccc(C)cc2)cc1 | 9 | ? | -2 | ? | -27% | 21µM*
Nc1c(C(=O)Nc2ccc(C(=O)O)cc2)sc2nc3c(cc12)CCCC3 | · | · | 0 | -4% | · | ?
Cc1cc(C)c2c(n1)sc1c(N3CCN(CCO)CC3)ncnc12 | -77* | -11% | -7 | -29% | -20% | ?
Cc1nc2ccccc2n1CC(=O)NN | 14 | -17% | -6 | -11% | -9% | 4%
COc1ccccc1Nc1nc(-c2cccc([N+](=O)[O-])c2)nc2ccccc12 | 5 | 1% | 3 | 23µM* | -10% | 18µM*
CCCCCCCCCCC(=O)NNC(=O)c1c(O)c2ccccc2n(CC)c1=O | · | 2% | · | · | -7% | ·
SMILES | IL-1B inflam inh | RORgamma inh | LDHA inh | TDP1 cell CPT | Gal4-VP16 FLuc | TDP1 cell noCPT
Cc1cccc(OCCCCn2c(C3CC(=O)N(c4ccccc4Cl)C3)nc3ccccc32)c1 (stereo not drawn) | · | · | -2 | 3.7µM* | · | ?
O=C(C1CCCO1)N1CCN(Cc2coc(-c3ccc(Cl)cc3)n2)CC1 (stereo not drawn) | · | · | -3 | · | · | ·
O=S1(=O)CC(N2CCN(Cc3ccccc3F)CC2)CN1Cc1cn(Cc2ccc(C(F)(F)F)cc2)nn1 (stereo not drawn) | -21 | · | 4 | 13µM* | · | 9.2µM*
COc1cc(S(=O)(=O)N(CCc2ccccc2)Cc2cccs2)ccc1-n1cnnn1 | 8 | -28% | -5 | -22% | -12% | -21%
COc1ccc(-c2nc(C#N)c(NCC(C)C)o2)cc1 | · | · | 1 | · | · | ·
Cc1csc(NC(=O)CSc2ccc(-c3ccccn3)nn2)n1 | 192 | -17% | -7 | ? | 21% | 26µM*
CN1CCN(C(c2ccc(C(F)(F)F)cc2)c2cc(Cl)c3cccnc3c2O)CC1 (stereo not drawn) | · | 0.4µM* | · | · | 0.89µM* | ·
Cc1cc(C)cc(Nc2ncnc3c2nc2n3CCCC2)c1 | · | · | -16 | 9.2µM* | · | 9.2µM*
CC(OC(=O)CCOc1ccccc1)C(=O)Nc1ccc(S(N)(=O)=O)cc1 (stereo not drawn) | · | · | -11 | · | · | ·
COc1ccccc1NC(=O)CSC1=Nc2ccccc2C2=NC(CCC(=O)NCCc3ccccc3)C(=O)N12 (stereo not drawn) | · | · | -8 | ? | · | 23µM*
CC1(C(=O)Nc2ccc(Cl)c(Cl)c2)CCN1C(=O)CCC1CCCC1 (stereo not drawn) | 4 | · | -1 | 23µM* | · | 23µM*
COc1nc2cc(C)c(C)cc2nc1C(=O)Nc1cc(C)cc(C)c1 | · | · | 2 | · | · | ·
Cn1c(=O)c2c(nc(NCc3ccco3)n2Cc2c(Cl)cccc2Cl)n(C)c1=O | · | · | -2 | · | · | ·
O=C(CCC1N=C2c3ccccc3N=C(SCc3ccccc3Cl)N2C1=O)N1CCN(c2ccccc2)CC1 (stereo not drawn) | · | · | 0 | ? | · | 21µM*
O=C(COc1ccc(-n2cnnn2)cc1)Nc1cc(Cl)cc(Cl)c1 | 1 | · | -3 | -22% | · | ?

Screens deposited in PubChem by National Center for Advancing Translational Sciences (NCATS).
